“And” between values parts separate entries of the source, which are not always exact repeats. Equal entries are not always repeated. Results filed as inconclusive are left out. The source made the active and inactive calls. Unless noted, the call rests on the fitted dose curve.
Experiments:
[1] = Validation of Assay for Modulators of Lamin A Splicing (AID 1459; active means well fitted curve in the direction sought with a large enough effect in the signal ratio; the % refers to the signal ratio;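 further: cells exposed to compound for two days before reading; 0% is about no effect; ratio rise marks activators and ratio drop marks inhibitors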)
Summary of the method: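 Dual-reporter HeLa S3 line (lamin A-EGFP minigene, DsRed2) treated with compounds 48 hrs, 0.5% DMSO final. Endpoint: EGFP/DsRed2 total intensity ratio from laser-scanning microplate cytometry.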

[2] = qHTS Assay for Lipid Storage Modulators (AID 1519); conditions: Drosophila S3 cells, BODIPY lipid droplet/cell ratio, laser cytometry, cells loaded with oleic acid; on activity change, negative = inhibition: on the % scale 0 is the no-effect control and ±100 the full control effect
Summary of the method: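 Cells seeded at 5,000 per well were treated with compounds over a concentration series and loaded with oleic acid (400 uM, as added). Lipid droplet fluorescence (488 nm excitation, 500-530 nm channel) was read by laser-scanning cytometry and normalized to 20 uM Triacsin C.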

[3] = target: DNA repair nuclease/redox regulator APEX1 (Homo sapiens) (UniProt P27695); assay: qHTS Validation Assay for Inhibitors of the Human Apurinic/apyrimidinic Endonuclease 1 (APE1) (AID 1705; active means well fitted curve in the direction sought with a large enough effect; an effect the other way counts as inactive or inconclusive;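 further: TAMRA fluorescence gain over two minutes as APE1 cuts a quenched THF abasic duplex; on the % scale 0 is the no-effect control and ±100 the full control effect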)
Chain of DNA repair nuclease/redox regulator APEX1 (Homo sapiens) (P27695 whole entry, looked up): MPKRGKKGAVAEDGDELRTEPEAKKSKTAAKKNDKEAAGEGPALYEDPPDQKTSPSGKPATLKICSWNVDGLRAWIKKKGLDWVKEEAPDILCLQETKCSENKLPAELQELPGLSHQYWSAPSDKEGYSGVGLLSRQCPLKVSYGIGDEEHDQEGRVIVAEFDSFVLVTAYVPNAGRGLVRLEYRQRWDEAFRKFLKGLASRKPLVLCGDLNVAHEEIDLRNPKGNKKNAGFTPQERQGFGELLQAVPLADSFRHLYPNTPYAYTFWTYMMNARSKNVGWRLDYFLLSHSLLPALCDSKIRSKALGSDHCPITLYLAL
Summary of the method: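 Substrate: 50 nM final fluorophore/quencher THF-abasic duplex. Enzyme preincubated with compounds 15 min, RT. Progress derived from fluorescence difference, third minus first kinetic read.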

[4] = Counterscreen for APE1 Inhibitors: Fluorescent Dye Displacement Validation Assay (AID 1707; active means well fitted curve in the direction sought with a large enough effect; an effect the other way counts as inactive or inconclusive;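 further: plate controls were ThO with dsDNA and no compound for no effect and ThO without dsDNA for full effect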)
Summary of the method: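 Signal: ThO fluorescence (ex 480 nm/em 540 nm) on binding 50 nM dsDNA; displacement by test compound reduces it. Conditions: 250 nM dye, 50 mM Tris-HCl pH7.5, 2 mM MgCl2, 50mM NaCl, 0.01% Tween-20.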

[5] = target: Endonuclease 4 (Escherichia coli (strain K12)) (UniProt P0A6C1); assay: Counterscreen for APE1 Inhibitors: qHTS Validation Assay for Inhibitors of Endonuclease IV (AID 1708; active means well fitted curve in the direction sought with a large enough effect; an effect the other way counts as inactive or inconclusive; further: on the % scale 0 is the no-effect control and ±100 the full control effect)
Summary of the method: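 The reaction buffer contained 50 mM Tris-HCl pH 7.5, 50 mM NaCl, 2 mM MgCl2, 1 mM DTT and 0.01% Tween-20. Incision of a 50 nM fluorophore/quencher THF substrate by 2 nM enzyme was measured kinetically.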

[6] = qHTS for differential inhibitors of proliferation of Plasmodium falciparum line 7G8 (AID 1815; active means well fitted curve in the direction sought with a large enough effect; an effect the other way counts as inactive or inconclusive;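 further: potency means the concentration at half of the fitted maximal effect; parasite growth measured after three days of incubation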)
[7] = target: Alpha-galactosidase A (Homo sapiens) (UniProt P06280); assay: Counterscreen for Glucocerebrosidase Inhibitors: qHTS Assay for Human alpha-Galactosidase at pH 4.5 (AID 992; active means well fitted curve in the direction sought with a large enough effect; an effect the other way counts as inactive or inconclusive; further: 0% is about no effect)
Chain of Alpha-galactosidase A (Homo sapiens) (P06280 whole entry, looked up): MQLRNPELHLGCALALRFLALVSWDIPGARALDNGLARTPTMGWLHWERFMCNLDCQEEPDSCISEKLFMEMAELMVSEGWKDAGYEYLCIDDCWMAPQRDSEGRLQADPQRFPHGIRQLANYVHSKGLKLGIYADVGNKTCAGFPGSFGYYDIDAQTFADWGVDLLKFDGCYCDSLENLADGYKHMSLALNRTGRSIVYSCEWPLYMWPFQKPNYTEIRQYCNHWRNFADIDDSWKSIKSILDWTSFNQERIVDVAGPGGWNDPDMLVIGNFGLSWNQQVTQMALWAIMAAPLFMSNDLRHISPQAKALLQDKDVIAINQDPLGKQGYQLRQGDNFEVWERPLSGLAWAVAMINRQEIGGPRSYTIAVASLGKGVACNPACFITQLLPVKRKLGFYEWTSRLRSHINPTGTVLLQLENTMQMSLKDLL
Summary of the method: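 Citrate buffer pH 4.5, Tween-20 0.005%. Enzyme 2 nM, substrate 80 uM, 20 min RT. Stop pH 10. Fluorescence Ex 365/Em 440. AC50 by Hill fit.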

[8] = target: alpha-glucosidase (Oryza sativa, rice) (UniProt Q653V4); assay: Counterscreen for Glucocerebrosidase Inhibitors: qHTS Assay for Rice alpha-Glucosidase at pH 5.0 (AID 997; active means well fitted curve in the direction sought with a large enough effect; an effect the other way counts as inactive or inconclusive;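 further: 0% = full activity with enzyme and -100% = basal without enzyme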)
Summary of the method: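 Endpoint fluorogenic assay at pH 5.0: compounds (0.7 nM to 77 uM) titrated against 4 nM rice enzyme and 400 uM 4-MU-alpha-glucoside for 20 min at room temperature; NaOH/glycine stop, read ex 365/em 440 nm, Hill-fitted AC50.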

[9] = Cell Viability - LYMP2-010 (AID 981; active means well fitted curve in the direction sought with a large enough effect; an effect the other way counts as inactive or inconclusive;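 further: potency means the concentration at half of the fitted maximal effect; cells exposed to compound for 24 hours at 37 °C; nearly all actives have a fitted effect of over 55% in size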)
Summary of the method: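 qHTS cytotoxicity, 1536-well: 2500 cells/well, 5 hr settle, 24 hr compound at 37 C, CellTiter-Glo 30 min RT, luminescence read. Decrease in ATP = toxicity; AC50 via standard Hill equation. Positive control tetraoctylammonium bromide.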

[10] = Cell Viability - LYMP2-012 (AID 982; active means well fitted curve in the direction sought with a large enough effect; an effect the other way counts as inactive or inconclusive;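 further: cellular ATP by luciferase luminescence where a drop means cytotoxicity; potency means the concentration at half of the fitted maximal effect; cells exposed to compound for one day before reading; nearly all actives have a fitted effect of over 55% in size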)
[11] = Cell Viability - LYMP2-016 (AID 984; active means well fitted curve in the direction sought with a large enough effect; an effect the other way counts as inactive or inconclusive;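 further: potency means the concentration at half of the fitted maximal effect; cells exposed to compound for 24 hours at 37 °C; nearly all actives have a fitted effect of over 55% in size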)
Summary of the method: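 Concentration-dependent ATP depletion measured in LYMP2-016 lymphoblastoid cells, 24 h, 37 C; luciferase-based luminescent detection; Hill-equation AC50.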

[12] = Cell Viability - LYMP2-018 (AID 985; active means well fitted curve in the direction sought with a large enough effect; an effect the other way counts as inactive or inconclusive; further: potency means the concentration at half of the fitted maximal effect; nearly all actives have a fitted effect of over 50% in size)
Summary of the method: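 2500 cells/well; 5 hr 37 C; cmpd 24 hr 37 C, complete medium; CellTiter-Glo 30 min RT; luminescence. Tetraoctylammonium bromide positive control. AC50 via Hill fit.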

[13] = Cell Viability - LYMP2-022 (AID 987; active means well fitted curve in the direction sought with a large enough effect; an effect the other way counts as inactive or inconclusive; further: potency means the concentration at half of the fitted maximal effect; nearly all actives have a fitted effect of over 55% in size)
Summary of the method: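 Luminescent ATP read-out (CellTiter-Glo, 30 min, RT) after 24 hr, 37 C compound exposure of 2500 human lymphoblastoid cells/well in complete medium. Cytotoxicity taken as concentration-dependent ATP loss; AC50 from standard Hill equation.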

[14] = Cell Viability - LYMP2-024 (AID 988; active means well fitted curve in the direction sought with a large enough effect; an effect the other way counts as inactive or inconclusive; further: potency means the concentration at half of the fitted maximal effect; nearly all actives have a fitted effect of over 60% in size)
Summary of the method: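 ATP-based luminescence (CellTiter-Glo, 30 min RT) after 24 h compound exposure at 37 C of 2500 lymphoblastoid cells/well; decrease in ATP taken as cytotoxicity. qHTS concentration-response fitted to standard Hill equation for AC50.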

[15] = Cell Viability - LYMP1-002 - Assay at 24 hr (AID 993; active means well fitted curve in the direction sought with a large enough effect; an effect the other way counts as inactive or inconclusive; further: on the % scale 0 is the no-effect control and ±100 the full control effect)
Summary of the method: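 CellTiter-Glo luminescence (intracellular ATP) after 24 h compound exposure, 37 C, in LYMP1-002 human lymphoblastoid cells; decreased ATP taken as cytotoxicity. AC50 from standard Hill fit of concentration-response curves.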

[16] = measured here: cell count channel max response
[17] = measured here: lipid channel max response

## CC(CCc1ccccc1)NCC(O)c1ccc(O)c(C(N)=O)c1 (stereo not given)
[1]
  outcome: inactive
[2]; at 57.5 µM (top of the series)
  activity change, negative = inhibition: 1.59% (inactive) and 2.63% (inactive)
[2]; [16]
  max response: 0.538% and 18.3%
[2]; [17]
  max response: 3.22% and 11.8%
[3]
  Potency: inactive
[4]
  outcome: inactive
[5]
  outcome: inactive
[6]
  Potency: 7.94 µM (active)

## CN1CCC(=C2c3ccccc3Sc3ccccc32)CC1
[2]; at 25.7 µM (top of the series)
  activity change, negative = inhibition: -2.77% (inactive)
[2]; at 57.5 µM (top of the series)
  activity change, negative = inhibition: 13.8% (inactive)
[2]; [16]
  max response: 3.5% and 5.85%
[2]; [17]
  max response: -0.527% and 23.3%

## C=C(CC)C(=O)c1ccc(OCC(=O)O)c(Cl)c1Cl
[9]
  Potency: 39.8 µM (active)
[10]
  Potency: 39.8 µM (active)
[11]
  Potency: 39.8 µM (active)
[12]
  Potency: 39.8 µM (active)
[13]
  Potency: 39.8 µM (active)
[14]
  Potency: 39.8 µM (active)
[15]
  Potency: inactive
[2]; at 25.7 µM (top of the series)
  activity change, negative = inhibition: -7.65% (inactive)
[2]; at 57.5 µM (top of the series)
  activity change, negative = inhibition: 1.41% (inactive)
[2]; [16]
  max response: 5.62% and 9.96%
[2]; [17]
  max response: -2.15% and 13.8%

## CCCCC1=NC2(CCCC2)C(=O)N1Cc1ccc(-c2ccccc2-c2nn[nH]n2)cc1
[2]; at 57.5 µM (top of the series)
  activity change, negative = inhibition: -6.83% (inactive)
[2]; [16]
  max response: 15.4%
[2]; [17]
  max response: 9.2%

## Cc1ccnc(NS(=O)(=O)c2ccc(N)cc2)n1
[2]; at 25.7 µM (top of the series)
  activity change, negative = inhibition: 2.4% (inactive)
[2]; at 57.5 µM (top of the series)
  activity change, negative = inhibition: 7.92% (inactive)
[2]; [16]
  max response: -11% and -0.764%
[2]; [17]
  max response: -8.59% and 9.99%

## Nc1nc2ncc(CNc3ccc(C(=O)N[C@@H](CCC(=O)O)C(=O)O)cc3)nc2c(=O)[nH]1
[2]; at 25.7 µM (top of the series)
  activity change, negative = inhibition: -2.19% (inactive)
[2]; at 57.5 µM (top of the series)
  activity change, negative = inhibition: 8.45% (inactive)
[2]; [16]
  max response: -7.62% and 6.6%
[2]; [17]
  max response: -8.4% and 15.7%

## CCOC(=O)n1ccn(C)c1=S
[2]; at 25.7 µM (top of the series)
  activity change, negative = inhibition: -1.84% (inactive)
[2]; at 57.5 µM (top of the series)
  activity change, negative = inhibition: 8.2% (inactive)
[2]; [16]
  max response: -4.79% and 2.58%
[2]; [17]
  max response: -8.09% and 22%

## CC(C)N=C(N)/N=C(\N)Nc1ccc(Cl)cc1
[2]; at 25.7 µM (top of the series)
  activity change, negative = inhibition: -2.29% (inactive)
[2]; [16]
  max response: -10.3%
[2]; [17]
  max response: -11.8%

## COc1ccc(OC)c(C(O)CNC(=O)CN)c1 (stereo not given)
[2]; at 57.5 µM (top of the series)
  activity change, negative = inhibition: 8.05% (inactive)
[2]; [16]
  max response: 10.1%
[2]; [17]
  max response: 23.2%

## OC(CCN1CCCCC1)(c1ccccc1)c1ccccc1
[2]; at 25.7 µM (top of the series)
  activity change, negative = inhibition: -4.82% (inactive)
[2]; at 57.5 µM (top of the series)
  activity change, negative = inhibition: 3.44% (inactive)
[2]; [16]
  max response: 1.42% and 9.61%
[2]; [17]
  max response: -4.61% and 14.1%

## CNCCC=C1c2ccccc2CCc2ccccc21
[7]
  outcome: inactive
[8]
  outcome: inactive
[2]; at 25.7 µM (top of the series)
  activity change, negative = inhibition: -2% (inactive)
[2]; at 57.5 µM (top of the series)
  activity change, negative = inhibition: 7.28% (inactive)
[2]; [16]
  max response: -0.512% and 24.9%
[2]; [17]
  max response: -6.43% and 39.3%
[3]
  Potency: inactive
[4]
  outcome: inactive
[5]
  outcome: inactive
[6]
  Potency: 7.08 µM (active)

## CN(C)CC/C=C1\c2ccccc2Sc2ccc(Cl)cc21
[2]; at 25.7 µM (top of the series)
  activity change, negative = inhibition: -2% (inactive)
[2]; at 57.5 µM (top of the series)
  activity change, negative = inhibition: 8.38% (inactive)
[2]; [16]
  max response: -15.8% and 5.25%
[2]; [17]
  max response: -14.2% and 16.4%

## CC(=O)c1ccc2c(c1)N(CCCN1CCC(CCO)CC1)c1ccccc1S2
[2]; at 25.7 µM (top of the series)
  activity change, negative = inhibition: -1.72% (inactive)
[2]; [16]
  max response: -5%
[2]; [17]
  max response: -2.93%
